In PubChem BioAssay AID652067 (The Scripps Research Institute Molecular Screening Center, 2013):
Screen size: about 370,000 compounds; about 5,400 (1.5%) were called active. What follows is part of a selection rich in actives, with near analogues and random picks from the rest. Unmarked numbers belong to inactive results.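 How the source made its calls: active means activation above the mean of all tested compounds plus 3 SD (cut at about 5.5% in these data); inactive means the rest.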

These molecules were tested on DAF-12 nuclear receptor (Haemonchus contortus) (assay: hcDAF-12 driven luciferase reporter activation – cell-based, luminescence, HEK293, lit1-tk-luc reporter, primary screen (AID 652067;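 further: 100% = response to 3 µM Δ7-dafachronic acid high control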)). Details: HEK293 hcDAF-12 lit1-tk-luc reporter, at 6.8 µM, stronger effect = higher value, 0% DMSO, 100% Δ7-dafachronic acid.

Row | Structure (SMILES) | activation
1 | COCC(C)NC(=O)c1ccc(Cl)c(Cl)c1 (configuration not stated) | -2.09%
2 | COc1ccc(C2CC=C(C(=O)O)C(c3ccccc3F)N2S(=O)(=O)c2ccc(C)cc2)cc1OC (configuration not stated) | -1.61%
3 | Cc1ccc(-n2c(COc3ccccc3)nnc2SCC(=O)Nc2ccc3c(c2)OCCO3)cc1 | -2.77%
4 | CCOC(=O)c1c(C2CC2)csc1NC(=O)CSCc1c(C)noc1C | -3.08%
5 | Cc1ccc(NC(=O)N2CCC(C(=O)NCc3ccc(F)cc3)CC2)cc1 | -0.76%
6 | CC1CC(C)CN(CCCNC(=O)c2csc3c2CCCCC3)C1 (configuration not stated) | 0.75%
7 | CCC(=O)OCCCN1C(=O)CCC12CCC(c1ccccc1)CC2 (configuration not stated) | -1.9%
8 | COc1ccc(C#CCNCc2ccc(OC)cc2OC)cc1 | -3.08%
9 | Clc1ccc(-n2c(COc3ccccc3)nnc2SCc2nc3ccccc3[nH]2)cc1 | -0.51%
10 | CCOCCCNC(=O)C(NC(=O)CNC(=O)c1ccccc1)c1ccc(OC)cc1 (configuration not stated) | 1.22%
11 | Cc1ccc(NC(=O)Cc2cccc(F)c2)c(S(=O)(=O)N2CCOCC2)c1 | -1.13%
12 | COc1ccc(-n2nnnc2-c2nc3ccccc3s2)cc1 | 9.22% (active)
13 | Cn1c(=O)c(C(=O)Nc2ncccn2)c(O)c2ccccc21 | 9.87% (active)
14 | CCN(CC)S(=O)(=O)c1cc(C(=O)Nc2ccccn2)ccc1C | 5.61% (active)
15 | Fc1ccc(-c2ccc(CNCc3ccccn3)o2)cc1Cl | 0.05%
16 | COC(=O)Cc1nnn2c1[C@H](C)[C@@H](OC)c1cc(Br)ccc1-2 | -1.33%
17 | CCOCCCNC(=O)C(NC(=O)CNC(=O)c1ccccc1)c1ccc(C)cc1 (configuration not stated) | -0.9%
18 | CN(CCc1ccccc1)C(=O)Cn1nc(-c2ccccc2)ccc1=O | -1.21%
19 | COc1ccc(-c2ccccc2C2Cc3nnccc3CN2C(=O)Nc2ccccc2)cc1 (configuration not stated) | -1.19%
20 | COc1ccc(OCc2cc(C(=O)N3CCCC3)no2)c2ccccc12 | 10.3% (active)
21 | COC(=O)c1c(-c2ccc(OC)cc2)c2c(c3c4cc(OC)ccc4n(S(=O)(=O)c4ccc(F)cc4)c13)C(=O)N(C)C2 | -2.09%
22 | CCOC(=O)[C@]12CCCCC/C=C\1N(Cc1ccc(OC)cc1)C(=O)[C@H]2CC(=O)NCCCN1CCCC1=O | -0.09%

Row | Structure (SMILES) | activation
23 | CCOc1cccc(/C=C/c2ccc3ccccc3n2)c1OC(C)=O | 6.5% (active)
24 | Cn1nc(-c2ccccc2)c(CSc2cccc(Cl)c2)c1Cl | -1.8%
25 | CN1C(=O)C2CC(O)C(SC3CC4C(=O)N(C)C(=O)C4CC3O)CC2C1=O (configuration not stated) | 0.52%
26 | COC(=O)c1cc2c(N)c(C(=O)c3ccc(Cl)cc3)sc2nc1C(OC)OC | 0.3%
27 | O=S1(=O)c2c(cccc2N2CCSCC2)Oc2ccccc2CN1Cc1cn(Cc2ccc(F)cc2)nn1 | -2.88%
28 | Cc1ccc(S(=O)(=O)NCCC(=O)NCc2ccc(Cl)cc2)cc1C | 2.24%
29 | Cc1cc(=O)[nH]c(SCC(=O)Nc2ccc(Cl)cc2C)n1 | -1.08%
30 | O=C(CSc1nnc(Cc2ccccc2)n1-c1ccccc1)N1CCOCC1 | -0.92%
31 | O=C(COC(=O)CCc1nc2ccccc2c(=O)[nH]1)Nc1ccc(N2CCOCC2)cc1 | -1.31%
32 | O=C(CSc1nc2c(c(=O)[nH]1)CCCC2)N1CCCCC1 | 0.61%
33 | COc1ccc(N2CCN(CCNS(=O)(=O)c3ccc(C(C)(C)C)cc3)CC2)cc1 | -4.56%
34 | CCc1ccc(NC(=O)N2CCc3ccccc3C2)cc1 | 10.8% (active)
35 | COC(=O)C[C@@H]1CC[C@@H]2[C@@H](COc3ccc(NC(=O)Nc4ccc(F)c(F)c4)cc3C(=O)N2C)O1 | -4.16%
36 | CCCC[C@H](C(=O)N(CC)c1ccccc1)[C@@H](O)c1ccc2ccccc2c1 | -1.18%
37 | COC(=O)c1cc(S(=O)(=O)N2CCN(C(=O)C3CCCO3)CC2)cn1C (configuration not stated) | 2.12%
38 | COc1ccc2cc(CCl)c(Cl)nc2c1 | -0.92%
39 | CCC(c1ccc(NC(=O)OC(C)(C)C)cc1)c1cc(OC)cc(OC)c1 (configuration not stated) | -1.61%
40 | O=C(c1cc(-c2ccc(Cl)s2)nc2ccccc12)N1CCOCC1 | -1.34%
41 | CCCCNC(=O)C[C@@H]1C(=O)N(CCc2ccc(Cl)cc2)C2=CCCC[C@]21C(=O)OCC | -2.83%
42 | Cc1ccc(OCc2nc3ccccc3n2C)cc1 | 11.3% (active)
43 | C=CCn1c(=O)c(C(=O)Nc2ncccc2O)c(O)c2ccccc21 | -0.68%
44 | Cc1cccc(NC(=O)Nc2ccc3c(c2)OCO3)n1 | 8.33% (active)

Row | Structure (SMILES) | activation
45 | Clc1cccc(-c2nc3nc4ccccc4nc3n2Cc2ccco2)c1 | 7.47% (active)
46 | O=C(O)c1c(NC(=O)N2CCCC2)sc2c1CCCC2 | -0.22%
47 | Cc1ccnc(NC(=O)C(C)N2C(=O)c3ccccc3C2=O)c1 (configuration not stated) | -0.09%
48 | O=C(Nc1cccc2cccnc12)c1ccc2sc([C@H]3C[C@H](O)[C@@H](CO)O3)nc2c1 | -3.24%
49 | Cc1cc(Br)cn2c(Cc3ccccc3C(F)(F)F)c(-c3ccc(C#N)cc3)nc12 | 0.68%
50 | COc1ccc(CCNC(=O)CSc2nc3c([nH]2)c(=O)n(C)c(=O)n3C)cc1 | -0.84%
51 | COc1ccc(-c2cc3n(n2)CCc2nc4ccccc4n2-3)cc1 | 2.18%
52 | Cc1cnc(NC(=O)c2ccc(Cl)nc2)s1 | 7.6% (active)
53 | Cc1ccc(NC(=O)CC2C(=O)N(Cc3ccccc3)C(=S)N2NC(=O)c2cccc(F)c2)c(C)c1 (configuration not stated) | 0.38%
54 | CCCCCN1CCCCC(NC(=O)C(C)CCC)C1=O (configuration not stated) | 0.16%
55 | O=C(O)c1cccc(NC(=S)N/N=C/c2c[nH]c3ccccc23)c1 | 5.99% (active)
56 | CC1CCCCC1NC(=O)/C(C#N)=C/C=C/c1ccccc1[N+](=O)[O-] (configuration not stated) | -0.31%
57 | Cc1nc(NC(=O)C(C)(C)C)sc1[N+](=O)[O-] | -0.38%
58 | O=C(NC(=S)Nc1cccc2c(O)cccc12)c1cccc(Br)c1 | 1.98%
59 | CN(C)S(=O)(=O)c1cccc(C(=O)N/N=C\c2ccco2)c1 | 0.08%
60 | CC1CCCCN1CCCNC(=O)Cn1ncc2c([nH]c3ccccc32)c1=O (configuration not stated) | 0.15%
61 | CC(=O)Nc1ccc(S(=O)(=O)NC2Cc3ccccc3C2)cc1 | -1.07%
62 | Cc1nc2cc(NCc3cccs3)ccc2n1C | 1.2%
63 | C=CCN1C(=O)[C@H](CC(=O)N2CCN(C(=O)OCC)CC2)[C@@]2(C(=O)OCC)CCCC=C12 | -0.81%
64 | COC(=O)[C@@]12CCCCC=C1N(CCc1ccc(Cl)cc1)C(=O)[C@H]2CC(=O)NCc1ccc(OC)c(OC)c1 | -2.23%
65 | CC(=O)N1CCc2cc(S(=O)(=O)NCCC(=O)N3CCCC3)ccc21 | 1.64%
66 | CCOC(=O)C1CCN(C(=O)CSc2cc(=O)n(C)c3ccccc23)CC1 | 5.88% (active)

Row | Structure (SMILES) | activation
67 | Cn1c(SCc2nc3ccccc3s2)nnc1-c1ccc2c(c1)OCO2 | 3.52%
68 | O=C(Nc1ccc(Cl)cc1)C1c2cccc[n+]2CC(=O)N1Cc1ccc2c(c1)OCO2 (configuration not stated) | 6.69% (active)
69 | O=C(CN1CCCc2ccccc21)NCc1ccc(F)cc1 | -1.35%
70 | O=C(NC1CCCC1)C1CSCCS(=O)(=O)N1Cc1ccccc1 (configuration not stated) | -0.49%
71 | COC(=O)Cc1nnn2c1[C@H](C)[C@H](c1ccccc1Br)OCC2 | -1.44%
72 | O=C(O)c1ccccc1-c1ccccc1C(=O)Nc1ccccc1Br | 1.04%
73 | O=C(Nc1cccc2cccnc12)c1cccc(Cl)c1 | 5.97% (active)
74 | Cc1nc(SCC(=O)NC2CCCC2)[nH]c(=O)c1C | 5.79% (active)
75 | O=C1CCCCN1CCCC(=O)N1CCCC(Nc2ccc(F)cc2)C1 (configuration not stated) | -0.38%
76 | CC(OC(=O)CNC(=O)c1ccco1)C(=O)Nc1ccc(Cl)cn1 (configuration not stated) | -2.11%
77 | Cc1cc(C)cc(NC(=O)N2CCC(N(C)CCC(C)C)CC2)c1 | -0.86%
78 | COc1ccc(CNC(=O)COc2ccccc2C(=O)c2cnn(-c3ccccc3)c2)cc1OC | 3.06%
79 | Cc1cc(O)c(C(=O)/C=C/c2c(F)c(F)c(F)c(F)c2F)c(=O)o1 | 8.11% (active)
80 | CCn1c(SCC(C)=O)nc2sc3c(c2c1=O)CCCC3 | -0.57%
81 | O=C(C(=O)N1CCC(CNC(=O)c2cccnc2Cl)CC1)c1cccs1 | -0.06%
82 | CC1CCN(C(=O)c2ncn3c2C(=O)N[C@@H](C)C3)CC1 | -0.73%
83 | CC(C)c1nc2cc(C(=O)NC(C)c3cnn(C)c3)ccc2o1 (configuration not stated) | -1.66%
84 | C[C@@H]1CN([C@@H](C)CO)C(=O)c2cccc(NC(=O)Nc3cccc4ccccc34)c2O[C@H]1CN(C)S(=O)(=O)c1ccccc1F | -1.14%
85 | N#Cc1nc(N)nc(N(c2ccccc2)c2ccccc2)n1 | -1.6%
86 | Cc1nc(CNc2ncnc3ccc(-c4ccc5c(c4)OCO5)cc23)cs1 | -1.68%
87 | Cc1csc(SCC(=O)Nc2sccc2C#N)n1 | 6.55% (active)
